Data: PubChem BioAssay

Assay: small molecules captured by biotinylated probe aFGF10 – biochemical, small-molecule microarray, fluorescence 635/667, stem cell growth factor project, primary screen (AID 1071);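 note: score merges 667 nm spot intensity and signal to noise from triplicate slides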
Settings: higher = more signal

**Q.** Which composite z-score does the source give for `[N-]=[N+]=Nc1ccccc1[C@H]1OC(c2ccc(OCCCO)cc2)=N[C@@]1(Cc1ccccc1)C(=O)N1CCCCC1` here?
**A.** 0.692

**Q.** Which composite z-score does the source give for `CCCNC(=O)[C@@]1(c2ccc([N+](=O)[O-])cc2)CC(=O)N(C2CCCCC2)[C@@H]1c1ccc(CO)cc1` here?
**A.** 0.588

**Q.** With `CN1C(=O)C2C=CC(C(O)c3ccccn3)N(N(c3ccccc3)c3ccccc3)C2C1=O` (stereo unspecified) as the compound, how does the composite z-score read?
**A.** 0.0491

**Q.** With `COCCOC(=O)N1C(=O)[C@@]2(c3cc(C#CC4=CCCCC4)ccc31)[C@H](c1ccc(O)cc1)N1[C@H](c3ccccc3)[C@H](c3ccccc3)OC(=O)[C@H]1[C@@H]2C(=O)N1CCN(c2ncccn2)CC1` as the compound, how does the composite z-score read?
**A.** -0.164

**Q.** With `C[N+](C)(C)CCCCCCNC(=O)[C@H]1C[C@H]2C(=O)N[C@@H](Cc3ccccc3)C(=O)N2[C@H]1c1ccc(O)cc1` as the compound, how does the composite z-score read?
**A.** 0.316

**Q.** Which composite z-score does the source give for `O=C1NC(=O)C2C1C=CC(C(O)c1cccc3ccccc13)N2Nc1ccc(Cl)cc1Cl` (stereo unspecified) here?
**A.** 0.51

**Q.** With `COC(=O)[C@@]1(Cc2ccc(F)cc2)[C@H]2c3cc(C(=O)N4CCCC4)n(CCc4ccc(O)c(O)c4)c3C[C@H]2CN1C(=O)c1ccccc1` as the compound, how does the composite z-score read?
**A.** 0.146

**Q.** Which composite z-score does the source give for `O=C(CS)NCCCCCCNC(=O)[C@H]1C[C@H]2C(=O)N[C@@H](Cc3ccccc3)C(=O)N2[C@H]1c1ccc(O)cc1` here?
**A.** 0.836

**Q.** Which composite z-score does the source give for `C#CCN([C@@H](Cc1ccc(O)cc1)C(=O)OC)[C@@H](/C=C/C1CC1)[C@H](O)Cc1ccccc1` here?
**A.** -0.37

**Q.** With `CCOC(=O)c1ccc(NC(=O)O[C@H]2[C@H](OC(=O)Nc3ccc4c(c3)OCO4)[C@@H](OC(=O)Nc3ccc4c(c3)OCO4)[C@@H](OC)O[C@@H]2CO)cc1` as the compound, how does the composite z-score read?
**A.** 1.03

**Q.** Which composite z-score does the source give for `O=c1n(-c2ccccc2)c(=O)n2n1CC(COc1ccccc1)=C([C@H](O)CCc1ccccc1)[C@@H]2CO` here?
**A.** 0.265

**Q.** For `COc1ccc([Si](C)(C)[C@@H]2[C@@H](CC(=O)N3Cc4ccccc4C[C@H]3CO)O[C@]3(C(=O)N(Cc4cccc(N5C(=O)c6cccc7cccc5c67)c4)c4ccccc43)[C@H]2C)cc1`, which composite z-score is on record?
**A.** 0.659

**Q.** For `CN(C)C(=O)[C@]1(CCS(=O)(=O)c2ccccc2)N=C(c2ccc(OCCCO)cc2)O[C@@H]1c1ccccc1N=[N+]=[N-]`, which composite z-score is on record?
**A.** 1.16

**Q.** Which composite z-score does the source give for `COC(=O)[C@@]1(Cc2ccc(OC)cc2)[C@H]2c3cc(C(=O)N4CCCC4)n(Cc4c(-c5ccccc5)noc4C)c3C[C@H]2CN1C(=O)c1ccccc1` here?
**A.** 0.812

**Q.** With `O=C1O[C@H](c2ccccc2)[C@H](c2ccccc2)N2[C@H]1[C@@H](C(=O)O)[C@]1(C(=O)Nc3ccc(C#CC4=CCCCC4)cc31)[C@H]2c1ccc(O)cc1` as the compound, how does the composite z-score read?
**A.** 0.728

**Q.** Which composite z-score does the source give for `COc1cc2c(cc1OC)CN(C(=O)[C@@H]1[C@H]3C(=O)O[C@H](c4ccccc4)[C@H](c4ccccc4)N3[C@H](c3ccc(OCCO)cc3)[C@@]13C(=O)Nc1ccccc13)CC2` here?
**A.** 1.01

**Q.** Which composite z-score does the source give for `COC(=O)[C@@]1(Cc2ccccc2)[C@H]2c3cc(C(=O)N(C)C)n(CCN4CNCC4=O)c3C[C@H]2CN1C(=O)c1ccccc1` here?
**A.** 0.307

**Q.** For `CN(C)c1ccc(C(O)C2C=CC3C(=O)N(c4ccccc4)C(=O)C3N2Nc2ccc([N+](=O)[O-])cc2)cc1` (stereo unspecified), which composite z-score is on record?
**A.** 0.551

**Q.** With `C=C(C)c1cc2c(c(CCCCCC)n1)[Si](C(C)C)(C(C)C)OC2` as the compound, how does the composite z-score read?
**A.** -1.05

**Q.** Which composite z-score does the source give for `O=C1O[C@@H](c2ccccc2)[C@@H](c2ccccc2)N2[C@@H](c3ccc(O)cc3)[C@]3(C(=O)Nc4ccc(C#CC5(O)CCCCCC5)cc43)[C@@H](C(=O)NC[C@H](O)c3ccccc3)[C@H]12` here?
**A.** 0.753

**Q.** For `COCCCNC(=O)[C@@]1(Cc2ccccc2N=[N+]=[N-])N=C(c2ccc(OCCCO)cc2)O[C@H]1c1ccccc1`, which composite z-score is on record?
**A.** 0.904

**Q.** For `O=C1O[C@H](c2ccccc2)[C@H](c2ccccc2)N2[C@H]1[C@@H](C(=O)Nc1nc3ccccc3s1)[C@]1(C(=O)Nc3ccc(C#CCCO)cc31)[C@H]2c1ccc(O)cc1`, which composite z-score is on record?
**A.** 1.01

**Q.** For `COC(=O)[C@@]1(Cc2ccccc2)[C@H]2c3cc(C(=O)N(C)C)n(CCc4ccc(O)c(OC)c4)c3C[C@H]2CN1C(=O)c1ccccc1`, which composite z-score is on record?
**A.** 0.557

**Q.** With `O=C1OCC=C[C@H]2OC34C=CCN(c5ccc(Cl)cc5)C(=O)[C@H]3N(CCO)C(=O)[C@@H]4[C@@H]12` (stereo partly specified) as the compound, how does the composite z-score read?
**A.** -0.0609

**Q.** For `CC(C)Cc1ccc(CN2CC[C@@H](NC(=O)Nc3ccccc3)C2)cc1`, which composite z-score is on record?
**A.** 0.118

**Q.** Which composite z-score does the source give for `C=CCC(OC(C)=O)[C@@H]1[C@@H](N(Cc2cc3ccccc3o2)C(=O)c2ccc(-c3ccccc3)cc2)c2cc(OCCCO)ccc2N1C(=O)c1ccc2ccccc2c1` (stereo partly specified) here?
**A.** -0.0863
